Assay results as given in PubChem BioAssay AID1159580 (chemical genetic matrix, 2015).
Hit rate of the full screen: of about 5,500 compounds, about 2,000 (36%) were called active. Another 18% or so got no clear call; they are omitted. Rule as the data show it: active = normalized growth mostly below about 0.91 (no sharp cut-off); inconclusive = no clear call, values can overlap the other calls; inactive = mostly above about 0.92. The list shows a part of the results.

Assay: chemical genetic growth profiling, strain panel (AID 1159580);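 also: tested at 20 µM; growth read once vehicle control cultures reached saturation at 30 °C; 1 = growth at the plate median or of vehicle wells; lower values mean less growth of the strain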
Conditions: S. cerevisiae deletion strains, growth OD

Measured: normalized growth

Cc1c(Cl)cccc1NC(=S)N1CCCN(c2ccc(C(F)(F)F)cc2[N+](=O)[O-])CC1
inactive: locus YAR019C, strain CDC15, stronger effect = lower value 0.991 | locus YBL105C, strain PKC1, stronger effect = lower value 0.979 | locus YBR135W, strain CKS1, stronger effect = lower value 0.992 | locus YBR136W, strain MEC1, stronger effect = lower value 0.971 | locus YBR160W, strain CDC28, stronger effect = lower value 0.994 | locus YDL017W, strain CDC7, stronger effect = lower value 0.993 | locus YDL028C, strain MPS1, stronger effect = lower value 0.995 | locus YDL101C, strain DUN1, stronger effect = lower value 0.977 | locus YDL108W, strain KIN28, stronger effect = lower value 0.978 | locus YDL132W, strain cdc53, stronger effect = lower value 0.986 | locus YDL214C, strain PRR2, stronger effect = lower value 0.971 | locus YDR052C, strain DBF4, stronger effect = lower value 0.991 | locus YDR054C, strain cdc34, stronger effect = lower value 0.976 | locus YDR226W, strain ADK1, stronger effect = lower value 0.987 | locus YDR477W, strain SNF1, stronger effect = lower value 0.983 | locus YER123W, strain YCK3, stronger effect = lower value 0.988 | locus YER133W, strain GLC7, stronger effect = lower value 0.969 | locus YFL009W, strain cdc4, stronger effect = lower value 0.98 | locus YFL029C, strain CAK1, stronger effect = lower value 0.994 | locus YFR003C, strain YPI1, stronger effect = lower value 0.987 | locus YFR019W, strain FAB1, stronger effect = lower value 0.957 | locus YFR028C, strain CDC14, stronger effect = lower value 0.995 | locus YGR040W, strain KSS1, stronger effect = lower value 0.98 | locus YGR052W, strain FMP48, stronger effect = lower value 1.04 | locus YGR092W, strain DBF2, stronger effect = lower value 0.964 | locus YHR079C, strain IRE1, stronger effect = lower value 0.89 | locus YHR082C, strain KSP1, stronger effect = lower value 1.06 | locus YHR205W, strain SCH9, stronger effect = lower value 1 | locus YIL147C, strain SLN1, stronger effect = lower value 0.989 | locus YJL095W, strain BCK1, stronger effect = lower value 1.01 | locus YJL128C, strain PBS2, stronger effect = lower value 0.942 | locus YJL157C, strain FAR1, stronger effect = lower value 0.951 | locus YJR016C, strain ILV3, stronger effect = lower value 0.982 | locus YJR066W, strain TOR1 (second series), stronger effect = lower value 0.974 | locus YJR066W, strain TOR1, stronger effect = lower value 1.02 | locus YKL048C, strain ELM1, stronger effect = lower value 0.984 | locus YKL067W, strain YNK1, stronger effect = lower value 0.974 | locus YKL101W, strain HSL1, stronger effect = lower value 0.988 | locus YKL193C, strain SDS22, stronger effect = lower value 0.995 | locus YKL203C, strain TOR2, stronger effect = lower value 1.01 | locus YLR133W, strain CKI1, stronger effect = lower value 0.955 | locus YLR403W, strain SFP1, stronger effect = lower value 0.952 | locus YML070W, strain DAK1, stronger effect = lower value 0.992 | locus YMR001C, strain CDC5, stronger effect = lower value 0.961 | locus YMR205C, strain PFK2 (second series), stronger effect = lower value 0.979 | locus YMR277W, strain FCP1, stronger effect = lower value 0.997 | locus YNL006W, strain LST8, stronger effect = lower value 0.982 | locus YNL020C, strain ARK1, stronger effect = lower value 0.972 | locus YNL161W, strain CBK1, stronger effect = lower value 0.979 | locus YNL183C, strain NPR1, stronger effect = lower value 1.05 | locus YNL207W, strain RIO2, stronger effect = lower value 0.982 | locus YNL222W, strain SSU72, stronger effect = lower value 0.984 | locus YNL307C, strain MCK1 (second series), stronger effect = lower value 0.964 | locus YOL078W, strain AVO1, stronger effect = lower value 0.989 | locus YOL136C, strain PFK27, stronger effect = lower value 0.965 | locus YOR061W, strain CKA2, stronger effect = lower value 0.963 | locus YOR119C, strain RIO1, stronger effect = lower value 1.05 | locus YOR231W, strain MKK1, stronger effect = lower value 0.993 | locus YOR329C, strain SCD5, stronger effect = lower value 0.981 | locus YPL031C, strain PHO85, stronger effect = lower value 0.979 | locus YPL153C, strain RAD53, stronger effect = lower value 1 | locus YPL204W, strain HRR25, stronger effect = lower value 0.931 | locus YPL209C, strain IPL1, stronger effect = lower value 0.99 | locus YPL256C, strain CLN2, stronger effect = lower value 0.866 | locus YPR025C, strain CCL1, stronger effect = lower value 0.99 | locus YPR106W, strain ISR1, stronger effect = lower value 0.969 | locus YPR111W, strain DBF20, stronger effect = lower value 0.956 | strain NNK1, stronger effect = lower value 0.985 | strain TSCII, stronger effect = lower value 0.981
active: locus YHR030C, strain SLT2, stronger effect = lower value 0.842 | locus YLR113W, strain HOG1, stronger effect = lower value 0.859
